DT40 TDP1 no CPT – qHTS for Inhibitors of human tyrosyl-DNA phosphodiesterase 1 (TDP1): qHTS in cells in absence of CPT; Potency, µM (top dose mostly 46.2 µM), for inactives: top-dose activity change, negative = growth inhibition, hits mostly inhibitors; DT40 Tdp1-/- hTDP1 cells, no CPT, ATP luminescence, 48 h; AID 686978, 2013; actives 15% (n = 420,000); note: potency is the fitted concentration of half-maximal effect; nearly all actives have a fitted effect of over 55% in size
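Compound effects on proliferation are scored in DT40 Tdp1-/-;hTDP1 cells in the absence of CPT. ATP levels (CellTiter-Glo luminescence) are recorded after a ≥48 hr, 37 °C incubation.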
TDP1 cell CPT – qHTS for Inhibitors of human tyrosyl-DNA phosphodiesterase 1 (TDP1): qHTS in cells in presence of CPT. chicken DT40 Tdp1-/-;hTDP1 cells + 20 nM CPT, ATP luminescence, 48 h. Potency, µM (series often up to 46.2 µM), for inactives: top-dose activity change, negative = growth inhibition, most hits filed as inhibitors. actives 12% (n = 420,000). AID 686979, 2013; note: potency is the fitted concentration of half-maximal effect; nearly all actives have a fitted effect of over 55% in size
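Cell growth measured by CellTiter-Glo luminescence after a minimum 48 h, 37 C compound exposure with 20 nM CPT in Tdp1-knockout DT40 cells stably expressing hTDP1, seeded 400/well; qHTS titration format.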
ELG1 repair inh – qHTS screen for small molecules that inhibit ELG1-dependent DNA repair in human embryonic kidney (HEK293T) cells expressing luciferase-tagged ELG1; HEK293T ELG1-luciferase reporter, luminescence, 16 h; DNA damage induced by 5-fluorouridine; Potency, µM (titrated, usually from 46.1 µM), for inactives: top-dose activity change, negative = inhibition, hits mostly inhibitors; actives 2.3% (n = 330,000); note: potency is the fitted concentration of half-maximal effect; nearly all actives have a fitted effect of over 55% in size
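Overnight (16 hr) co-exposure of 2,000 cells/well to 5-fluorouridine and compound at 37 °C preceded detection. Luciferase was quantified via ONE-Glo luminescence; loss of signal denotes inhibition.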
Gal4-VP16 FLuc – VP16 counterscreen qHTS for inhibitors of ROR gamma transcriptional activity; Drosophila S2 Gal4-VP16 UAS-luciferase, luminescence, 20 h; Potency, µM (titrated, usually from 53.6 µM), for the others: top-dose activity, negative = inhibition, hits mostly inhibitors; actives 3.5% (n = 310,000);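 note: Gal4-VP16 expression switched on by copper sulfate through the metallothionein promoter; potency is the fitted concentration of half-maximal effect; nearly all actives have a fitted effect of over 50% in size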
RORg inh – qHTS for inhibitors of ROR gamma transcriptional activity. Nuclear receptor ROR-gamma (Mus musculus), P51450. Drosophila S2 Gal4-RORgamma UAS-luciferase reporter, 20 h. Potency, µM (top dose mostly 53.6 µM), without a hit: at the highest dose activity change, negative = inhibition, hits mostly inhibitors. actives 5.4% (n = 310,000); note: potency is the fitted concentration of half-maximal effect; nearly all actives have a fitted effect of over 60% in size
Target sequence (P51450 whole entry, looked up, the tested form may be a part): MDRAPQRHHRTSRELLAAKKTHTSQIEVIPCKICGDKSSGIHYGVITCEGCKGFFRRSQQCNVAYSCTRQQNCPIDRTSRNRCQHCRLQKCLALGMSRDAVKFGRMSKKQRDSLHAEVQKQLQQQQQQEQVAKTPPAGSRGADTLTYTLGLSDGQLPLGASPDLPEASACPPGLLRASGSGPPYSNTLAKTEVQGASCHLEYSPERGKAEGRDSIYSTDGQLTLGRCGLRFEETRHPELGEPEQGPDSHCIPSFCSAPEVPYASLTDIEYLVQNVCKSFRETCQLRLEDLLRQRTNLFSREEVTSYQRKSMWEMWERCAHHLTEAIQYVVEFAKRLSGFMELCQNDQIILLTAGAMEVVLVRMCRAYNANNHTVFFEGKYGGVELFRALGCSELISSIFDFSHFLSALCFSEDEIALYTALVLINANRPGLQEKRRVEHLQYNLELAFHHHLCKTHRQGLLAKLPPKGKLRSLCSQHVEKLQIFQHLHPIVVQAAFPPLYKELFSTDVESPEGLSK
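A Gal4/UAS one-hybrid system in insect cells: metallothionein-promoter Gal4–ROR gamma fusion plus Photinus luciferase reporter. Copper sulfate 700 uM final, 20 hr ambient incubation, luminescent detection after 10 min with reagent.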
IL1B secr inh – qHTS for Inhibitors of Inflammasome Signaling: IL-1-beta AlphaLISA Primary Screen; THP-1 LPS/ATP IL-1B secretion, AlphaLISA, 16 h; active compounds read low; activity change, % at 57.5 µM; actives 4.7% (n = 360,000); in the data active = activity change below about -50%; inconclusive = mostly about -30% to -49%
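Secreted IL-1B measured by AlphaLISA bead assay after 16 h compound exposure of THP-1 cells; compounds (final up to 57.5 uM) added 1 h before LPS (250 ng/mL) and ATP (1.25 mM) stimulation; lower signal means less secretion.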
Active calls of the source: *; [ ] = dose if it differs, or a comment. Hits are enriched below; roughly 21% of the tested compounds scored in any of these assays. Unless noted, calls come from the whole dose curve; as a rule, active = well fitted curve in the direction sought with a large enough effect; inconclusive = small, poorly fitted or top-dose-only effect, or another doubt; inactive = no such curve, though single readings can be large; an effect the other way counts as inactive or inconclusive. % is set by controls: 0 for no effect and ±100 for the full control effect.

What do the screens show for `COc1cc2cc(C(=O)NCCc3c[nH]c4ccccc34)c(N)nc2cc1OC`?
DT40 TDP1 no CPT: 16µM*; TDP1 cell CPT: inconclusive; IL1B secr inh: inconclusive

What do the screens show for `Cc1cccc(NC(=O)C(C)Sc2ncnc3sccc23)c1` (stereo not drawn)?
DT40 TDP1 no CPT: 15µM*; TDP1 cell CPT: 18µM*; IL1B secr inh: -2

Results for Cc1c(C)n(CCc2ccccc2)c2ncnc(NCCO)c12 ?
DT40 TDP1 no CPT: inconclusive; TDP1 cell CPT: inconclusive; ELG1 repair inh: inconclusive; Gal4-VP16 FLuc: 0%; RORg inh: 4%; IL1B secr inh: -22

What do the screens show for `CCCN(CCC)C(=O)C1CCN(c2cc(C)nc3c(-c4ccc(Cl)cc4)c(C)nn23)CC1`?
DT40 TDP1 no CPT: inconclusive; TDP1 cell CPT: -27%

How did Cc1ccc(CN2CCCCC2C(=O)Nc2ccc(Oc3cccnc3)cc2)o1 (stereo not drawn) do in these assays?
DT40 TDP1 no CPT: 7.3µM*; TDP1 cell CPT: 5.2µM*; ELG1 repair inh: 2%; Gal4-VP16 FLuc: 11%; RORg inh: -9%; IL1B secr inh: 30

What do the screens show for `CCN1C(=O)[C@H]2[C@@H](c3ccc(C)cc3)N3C(=O)N(c4cccc(Br)c4)C(=O)[C@@]3(CC(C)C)[C@H]2C1=O`?
DT40 TDP1 no CPT: inconclusive; TDP1 cell CPT: inconclusive; ELG1 repair inh: 17%; IL1B secr inh: -20

Results for COc1ccc(N=c2cc(-c3ccc(O)cc3)oc3ccccc23)cc1 ?
DT40 TDP1 no CPT: inconclusive; TDP1 cell CPT: inconclusive; ELG1 repair inh: inconclusive; Gal4-VP16 FLuc: -12%; RORg inh: -10%; IL1B secr inh: -98*

What do the screens show for `Cc1ccc(CNC(=O)c2c(-c3cccc(Br)c3)noc2C)o1`?
DT40 TDP1 no CPT: -13%; TDP1 cell CPT: inconclusive

Results for O=c1c(-c2cc(-c3ccccc3)nc3c2COc2ccc(Cl)cc2-3)coc2ccccc12 ?
DT40 TDP1 no CPT: -8%; TDP1 cell CPT: 1%

How did C/C(=N\NC(=O)c1cc2ccccc2cc1O)c1ccc(C)o1 do in these assays?
DT40 TDP1 no CPT: 15µM*; TDP1 cell CPT: 18µM*; ELG1 repair inh: inconclusive; Gal4-VP16 FLuc: inconclusive; RORg inh: 8.9µM*; IL1B secr inh: 17

How did COc1cc(C(=O)Nc2ccc3c(c2)CCN3C(C)=O)cc(OC)c1OC do in these assays?
DT40 TDP1 no CPT: 2.1µM*; TDP1 cell CPT: inconclusive; ELG1 repair inh: inconclusive; Gal4-VP16 FLuc: -2%; RORg inh: -34%; IL1B secr inh: 0

What do the screens show for `O=C(OCc1ccccc1)N(CCF)c1cn(Cc2ccccc2)c(=O)n(Cc2ccccc2)c1=O`?
DT40 TDP1 no CPT: inconclusive; TDP1 cell CPT: inconclusive; IL1B secr inh: 4

Results for Cc1ccc(C)c(-n2c(-c3ccc(Br)cc3)csc2=NC(=O)c2ccccc2F)c1 ?
DT40 TDP1 no CPT: 4.6µM*; TDP1 cell CPT: 12µM*; ELG1 repair inh: 12µM*; Gal4-VP16 FLuc: -7%; RORg inh: inconclusive; IL1B secr inh: 14

How did CS/C(=N\S(=O)(=O)c1ccccc1)c1ccccc1 do in these assays?
DT40 TDP1 no CPT: -28%; TDP1 cell CPT: 7%; ELG1 repair inh: 1%; Gal4-VP16 FLuc: -17%; RORg inh: -2%; IL1B secr inh: -13

What do the screens show for `Cc1cccc(N(CC(=O)NCCSc2nc3ccccc3s2)S(=O)(=O)c2ccccc2)c1`?
ELG1 repair inh: 16µM*; Gal4-VP16 FLuc: 10%; RORg inh: inconclusive

What do the screens show for `COCCNC(=O)/C(C#N)=C/c1cc(Br)c(O)c(OC)c1`?
DT40 TDP1 no CPT: -2%; TDP1 cell CPT: 4%; ELG1 repair inh: -4%; Gal4-VP16 FLuc: 4%; RORg inh: -11%; IL1B secr inh: 23

Results for CC(O)(Cc1ccccn1)Cc1ccccn1 ?
DT40 TDP1 no CPT: 7%; TDP1 cell CPT: 31%; IL1B secr inh: 10

What do the screens show for `CCOc1ccc(S(=O)(=O)N2CCC(C(=O)NC3CCCC3)CC2)cc1`?
DT40 TDP1 no CPT: 5%; TDP1 cell CPT: 11%; ELG1 repair inh: -2%; Gal4-VP16 FLuc: 2%; RORg inh: -9%; IL1B secr inh: 13

Results for COc1cc(OC)cc(C(=O)N[C@H](C(=O)OCC(=O)c2ccc3c(c2)NC(=O)CO3)C(C)C)c1 ?
DT40 TDP1 no CPT: -15%; TDP1 cell CPT: 22%; ELG1 repair inh: -14%; Gal4-VP16 FLuc: 2%; RORg inh: 16%; IL1B secr inh: 2

How did O=C(Cn1c(=O)n(-c2ccccc2Cl)c(=O)c2sc3ccccc3c21)NC1CCCCC1 do in these assays?
DT40 TDP1 no CPT: inconclusive; TDP1 cell CPT: -19%

How did COc1ccccc1-c1ncn(Cc2cccc(-c3ccccc3)c2)c1-c1ccco1 do in these assays?
DT40 TDP1 no CPT: 16µM*; TDP1 cell CPT: 26µM*; IL1B secr inh: inconclusive

Results for Oc1ccc(C[C@@H]2CNCCN2CCc2cccc3ccccc23)cc1 ?
DT40 TDP1 no CPT: 21µM*; TDP1 cell CPT: 15µM*; ELG1 repair inh: -2%; IL1B secr inh: inconclusive

How did COc1cccc(-c2nc(-c3ccccc3)no2)c1 do in these assays?
DT40 TDP1 no CPT: -15%; TDP1 cell CPT: -12%; ELG1 repair inh: inconclusive; Gal4-VP16 FLuc: inconclusive; RORg inh: -41%; IL1B secr inh: 8

How did CCOc1ccc(CCNC(=O)CCc2c(C)nc3c(c(C)nn3-c3ccc(C)c(C)c3)c2C)cc1 do in these assays?
DT40 TDP1 no CPT: -2%; TDP1 cell CPT: 1%

Results for COc1cccc(C(=O)OCC(=O)NC(=O)NC2CCCC2)c1O ?
DT40 TDP1 no CPT: -1%; TDP1 cell CPT: 3%; ELG1 repair inh: 11%; Gal4-VP16 FLuc: 6%; RORg inh: -23%; IL1B secr inh: 28

What do the screens show for `CCCCN(CC)Cc1ccc(CNC(=O)Nc2ccc(OC)cc2OC)o1`?
DT40 TDP1 no CPT: inconclusive; TDP1 cell CPT: -28%; ELG1 repair inh: inconclusive; Gal4-VP16 FLuc: -6%; RORg inh: -2%; IL1B secr inh: -2

High-throughput results from PubChem BioAssay.
